This is part of a sample that, as a whole, favours compounds with a hit. Of some 83,000 tested, about 20% had one in any assay.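 Values shown are percent growth following 48 h exposure of cells in 96-well plates to a single concentration of compound; below 10 was considered active.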 Activity calls are given as the source filed them.

The assay has as its system MDA-MB-231 breast. Put plainly: NCI-60 one-dose screen, 48 h (100 = growth as untreated, 0 = no growth, -100 = all killed). The conditions noted are these: 10 µM unless noted.
In the case of `Cc1nn(-c2ccc(Cl)cc2)c(C)c1N=Nc1ccc2oc(=O)ccc2c1`, the growth was 77.5% (inactive).

As for `O=C(NCCNc1cc(-c2cn(-c3ccccc3)nc2-c2cccc(O)c2)ccn1)Nc1ccc(Cl)c(C(F)(F)F)c1`, the growth is 36% (inactive).

`CN(c1ccc(Br)cc1)S(=O)(=O)c1ccc(-c2cnc(C3CC3)o2)cc1`: the growth was 29.9% (inactive).

For the molecule `CC(C)C[C@H]1C(=O)O[C@H](C(C)C)C(=O)N(C)[C@@H](C(C)C)C(=O)O[C@H](C(C)C)C(=O)N(C)[C@@H](C(C)C)C(=O)O[C@H](C(C)C)C(=O)N1C`, the growth was 8.5% (active).

On to `CCCC(=O)NC(c1cccnc1)c1cc(Cl)c2cccnc2c1O` (stereo unspecified), for which the growth is 45.1% (inactive).

Consider `Nc1nc(-c2cccc([N+](=O)[O-])c2)c(N=Nc2ccccc2[N+](=O)[O-])s1`, for which the growth is -54.1% (active).

Take `C/C(=N\NC(=O)CSc1nc2sc3c(c2c(=O)n1-c1ccccc1)CCC(C)C3)c1ccc(Cl)cc1` (stereo unspecified): the growth is 39.8% (inactive).

As for `C#C[C@]1(O)CC[C@H]2[C@@H]3CC=C4c5sc(Nc6nc(C)cc(OC)n6)nc5CC[C@]4(C)[C@H]3CC[C@@]21C`, the growth is 56.1% (inactive).

In the case of `CN1CCN(c2ccc(NC(=O)Nc3ccc4c(ccn4-c4cccc(C(N)=O)n4)c3)cc2C(F)(F)F)CC1`, the growth was 74.8% (inactive).

Turning to `COc1ccc(NS(=O)(=O)c2ccc(-c3cnc(C4CC4)o3)cc2)cc1Cl`, the growth was 41.9% (inactive).

For `CC1OC(O[C@@H]2C(O)C(CO)OC(O[C@H]3COC(O[C@H]4CC[C@]5(C)[C@H]6CC[C@]78OC[C@@]9(CC[C@](C)(C=O)C[C@H]97)[C@H](O)C[C@@]8(C)[C@]6(C)CC[C@H]5C4(C)C)[C@@H](OC4OC(CO)[C@@H](O)[C@@H](O)[C@@H]4O)[C@@H]3O)[C@H]2OC2OC[C@@H](O)[C@@H](O)[C@@H]2O)[C@@H](O)[C@@H](O)[C@H]1O` (stereo partly specified), the growth was -48.4% (active).

With `COc1ccc(-c2ccc3c4c(cccc24)C(=O)N(N2C(=O)c4cccc5cccc(c45)C2=O)C3=O)cc1`, the growth was 83.7% (inactive).

Take `N#Cc1c(NC(=O)c2ccc(F)c(Cl)c2)sc2c1CCC(=O)C2`: the growth was -55.7% (active).

With `Nc1ccc(-c2nnc(SCc3ccc(O)c4ncccc34)o2)cc1`, the growth is 33.8% (inactive).

As to `IP(CCCCCCCCCCSc1n(Cc2ccc3ccccc3c2)c(-c2ccccc2)c(-c2ccccc2)[n+]1Cc1ccc2ccccc2c1)(c1ccccc1)(c1ccccc1)c1ccccc1`, the growth is -63.7% (active).

For the molecule `Cc1cc(Cl)cc(NS(=O)(=O)c2ccc(-c3cnc(C4CC4)o3)cc2)c1`, the growth was 35.4% (inactive).

As for `COc1cc(/C=N/n2cnc3oc(-c4ccccc4)cc3c2=N)cc(CN2CCCCC2)c1O`, the growth is -73.4% (active).

As to `CCOC(=O)c1c(NC(=O)c2ccc(C(C)(C)C)cc2)sc2cc(OCCN3CCCCC3)ccc12`, the growth was 70.1% (inactive).

In the case of `NS(=O)(=O)Oc1ccc2nc(Nc3ccc(F)c(F)c3)ccc2c1`, the growth was 94.3% (inactive).

In the case of `CC(=O)c1sc(Nc2cccc(Nc3nc(C)c(C)s3)c2)nc1C`, the growth is 80.7% (inactive).

As to `CCCCCCNC(=O)Oc1ccc(/C(=C(\C)c2ccc(OC)cc2)c2ccc(OCCN(C)C)cc2)cc1`, the growth is 71.8% (inactive).

As to `Cc1cccc(NC(c2cc3cccc4ccc5cccc2c5c43)c2nnnn2C(C)(C)C)c1C` (stereo unspecified), the growth is 78.6% (inactive).

For the molecule `CCOC(=O)c1c(NCC(=O)Nc2cccc([N+](=O)[O-])c2)sc2c1CCCC2`, the growth is -44% (active).

Take `O=c1oc2ccc(-c3ccc(F)cc3F)cc2c(=O)n1-c1ccc(F)c(F)c1`: the growth is 7.85% (active).

As for `Brc1cccc(/C=N/Nc2nc(N/N=C/c3cccc(Br)c3)nc(N3CCOCC3)n2)c1`, the growth was 66.1% (inactive).

Consider `N#C/C(=C\c1ccc2ccccc2c1)C(=O)Nc1sc2c(c1C#N)CCC2`, for which the growth is 98.1% (inactive).

(Values after PubChem BioAssay (NCI).)
